# Experimental data reported in PubChem BioAssay AID504862 (Sanford-Burnham Center for Chemical Genomics, 2011).
# The other results are listed elsewhere or left out. Unmarked numbers belong to inactive results.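 How the source made its calls: active means average inhibition reaching 50% or more with the compound at 20 µM; inactive means the rest.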
# System: diaphorase (Clostridium kluyveri)
# Test: C. kluyveri diaphorase inhibition, resazurin coupling – biochemical, fluorescence intensity, 10 µM NADPH, counter-screen for P. falciparum G6PD inhibitor project, confirmation (AID 504862);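 further: resorufin red fluorescence formed as diaphorase reduces resazurin using NADPH; 0% = DMSO with enzyme and 100% = DMSO without enzyme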
# Details: diaphorase-coupled resazurin reduction, NADPH 10 uM, at 20 µM, hits give high values
smiles,measurement,value
O=C1NC(=O)N(c2ccccc2)C(=O)/C1=C/c1ccc([N+](=O)[O-])s1,inhibition,47.3%
